Test results as given in PubChem BioAssay AID687014 (The Scripps Research Institute Molecular Screening Center, 2013).
In all, about 370,000 compounds went through this assay and about 6,800 (1.8%) were called active. The entries come from a sample that favours actives as a whole. Unmarked numbers belong to inactive results.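 The calls were made as follows: active = activation above a cutoff set at the mean of all screened compounds plus 3 SD (cut at about 10% in these data); inactive = the rest.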

test system: Nuclear hormone receptor DAF-12 (Heterodera glycines), GAL4 fusion; assay: hgDAF-12 GAL4 fusion reporter activation – cell-based, luminescence, HEK293, UAS-luciferase, primary screen (AID 687014); details: HEK293 GAL4-hgDAF12 UAS-luciferase reporter, agonist luminescence; at 6.8 µM; hits give high values; normalized to butyrate control;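 also: 0% = DMSO wells and 100% = sodium butyrate wells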

Structure (SMILES)	activation
CCOC(=O)[C@]12CCCC=C1N(Cc1ccc(OC)cc1)C(=O)[C@@H]2CC(=O)N1CCOCC1	0.99%
COC(=O)[C@@]12CCCCC=C1N(CCc1ccc(Cl)cc1)C(=O)[C@H]2CC(=O)NCc1ccc(OC)c(OC)c1	-3.28%
COCCN(C(=S)Nc1ccccc1OC)C1CCN(C(C)C)CC1	-3%
COC(=O)CC1CCc2cc(C)cc(C(CC(C)C)NC(=O)[C@H](CC(C)C)NC(=O)OCc3ccccc3)c2O1 (some centres not stated)	-1.05%
O=C(NCCc1ccc(F)cc1)c1ccc(S(=O)(=O)N2CCCCC2)cc1	-1.32%
CCc1ccccc1S(=O)(=O)Cc1ccc(C(=O)NCCc2ccccc2)o1	-1.29%
N#Cc1ccc(C2=CC(=O)C[C@H](c3ccc(Cl)cc3)C2)cc1	-2.41%
CCOC(=O)c1c(S(=O)(=O)Nc2cccc(Cl)c2)c(C)n(C)c1C	-4.39%
N#Cc1c(NCCO)ccc([N+](=O)[O-])c1NCCO	-1.17%
Cc1cc(C)nc(NC(=O)/C=C/c2ccc(Cl)cc2)n1	-0.13%
Nc1ccn([C@@H]2O[C@H](C(=O)N[C@H]3CCCCNC3=O)[C@@H](O)[C@H]2O)c(=O)n1	0.25%
O=C(NC1=CC(=O)c2ccccc2C1=O)c1ccccc1	-6.53%
COc1ccc(OC)c(/C=C/C(=O)c2ccc3c(c2)OCO3)c1	-2.94%
O=C(c1cc(-c2cccs2)on1)N1CCCCC1	10.8% (active)
COC(=O)c1cc(S(=O)(=O)N2CCN(c3ccccc3C)CC2)cn1C	-4.6%
COc1ccc(NC(=O)c2c(C)oc3c2CCCC3)cc1	3.38%
Cc1ccc(NC(=S)Nc2ncccc2C)c(C)c1	11.8% (active)
O=C(NC(=O)c1ccccc1)Nc1ccccc1O	13.8% (active)
CSc1nc2nc3c(c(=O)n2[nH]1)CCC3	-0.35%
COCC1CCCN(Cc2nc(-c3ccc4c(c3)OCO4)no2)C1 (configuration not stated)	6.75%
Cc1csc(NC(=O)CSc2nc(=O)n(CCCN(C)C)c3c2CCC3)n1	-0.31%
O=C(NC1CCCCCC1)C1CCN(C(=O)c2ccc(Cl)cc2)CC1	-2.28%
CCCOc1ccccc1-c1nc(SCCC(=O)O)n[nH]1	-0.41%

Structure (SMILES)	activation
Cc1ccc(C(=O)Nc2ccc3c(c2)OCCO3)cc1S(=O)(=O)N1CCOCC1	11% (active)
CC(NC(=O)c1cccc2ccccc12)c1ccc2c(c1)CCCC2 (configuration not stated)	1.33%
Cc1c(C(=O)Nc2ccccc2)sc2nc3n(c(=O)c12)CCCCC3	10.5% (active)
CC1CCN(Cc2nc(-c3ccc(Cl)cc3)no2)CC1	0.37%
Cn1c(CC2Sc3ccccc3NC2=O)nnc1SCC(=O)c1ccc(Cl)cc1 (configuration not stated)	2.7%
COc1ccc(C(=O)COC(=O)c2nn(C)c(=O)c3ccccc23)c(OC)c1	-0.75%
CN[C@H]1C[C@H]2c3cc(N4CCOCC4)ccc3CCN2C[C@H]1[C@H](C)O	-0.47%
O=C1C(C=NCC2CCCO2)=C(O)c2ccccc21 (configuration not stated)	13.2% (active)
Cc1ccc(N(CC(=O)Nc2cc(C)cc(C)c2)S(=O)(=O)c2cccc3nonc23)cc1	1%
O=C(c1cc(COc2cccc(C(F)(F)F)c2)on1)N1CCSCC1	-1.54%
COC(=O)[C@]12C[C@H](CC(=O)NCCCN3CCCC3=O)C(=O)N(CCc3ccc(OC)c(OC)c3)C1=C[C@H](COCc1ccccc1)O[C@@H]2C	4.36%
Cc1ccc(C(=O)NCC(=O)OCC(=O)Nc2cccc(S(=O)(=O)N3CCCC3)c2)cc1C	0.26%
CN1CCN(c2ccc(NC(=O)c3ccc4c(c3)OCCO4)cc2Cl)CC1	28.8% (active)
Cc1ccoc1C(=O)Nc1cccc(Oc2ccccc2)c1	11.7% (active)
CCCCNc1ccc(C(=O)Nc2cccc(C)n2)cc1[N+](=O)[O-]	1.4%
CC(C)CNc1cccc2c1S(=O)(=O)N(Cc1cn(Cc3ccccc3C(F)(F)F)nn1)Cc1ccccc1O2	-3.87%
CCn1c2ccccc2c2cc(NC(=O)CSc3nnc(-c4ccccc4)n3-c3ccc(C)cc3)ccc21	1.54%
CC(C)Cn1c(SCC(=O)Nc2ccc(Cl)cc2F)nc(O)cc1=O	-0.64%
O=[N+]([O-])c1ccc2oc(-c3cccc(O)c3)nc2c1	19.1% (active)
COc1ccc(-c2onc(C)c2-c2ccc3c(c2)OCCO3)c(O)c1	-2.49%
COc1ccc(C(=O)N/N=C(\C)CC(=O)Nc2ccc(Cl)cn2)cc1	0.32%
c1ccc(Nc2nc(-c3ccncc3)cs2)nc1	14.5% (active)
CC1CCN(c2ccc(-c3ccc(NC(=O)c4ccco4)cc3)nn2)CC1	7.1%

Structure (SMILES)	activation
Cc1ccc(NC(=O)c2sccc2C)cc1[N+](=O)[O-]	14.2% (active)
CC1CCCN(c2cccc3c2S(=O)(=O)N(Cc2ccc(F)cc2)[C@@H](C)[C@H](c2ccccc2)O3)C1 (some centres not stated)	2.2%
Cc1ccc(NC(=O)Nc2cc(C)nn2-c2ccccc2)cc1	0.6%
Nc1[nH]c(/C=C2/CCCCC2n2[nH]c(=O)n(-c3ccccc3)c2=O)c(Cc2ccccc2)[n+]1Cc1ccccc1 (configuration not stated)	0.06%
COc1ccnc(C(=O)N2CCC(Oc3cccnc3)CC2)c1	-2.68%
COc1ccccc1Cc1c(-c2ccc(F)cc2)nc2ccc(C)cn12	9.36%
COC(=O)[C@]12C[C@H](CC(=O)NCc3ccccc3)C(=O)N(CCC3=CCCCC3)C1=C[C@H](C(C)C)O[C@@H]2C1CC1	2%
COc1ccccc1-c1ccc([C@@H]2C[C@H]3[C@H](CON3C)CN2S(=O)(=O)c2cc(Cl)cc(Cl)c2)cc1	4.17%
COC(=O)C1=C(C)N(Cc2cccc(C(F)(F)F)c2)C(=NCc2cccc(C(F)(F)F)c2)NC1c1ccccc1C(F)(F)F (configuration not stated)	0.13%
COc1ccc(-c2csc(-c3cccs3)n2)cc1OC	14.5% (active)
COC(=O)C[C@H]1CC[C@H]2[C@H](COc3ccc(NC(=O)C4CC4)cc3C(=O)N2C)O1	1.59%
Cc1cc(=O)[nH]c(SCC(=O)Nc2ccc(Cl)cc2C)n1	1.76%
O=C(NCC1CCCO1)c1cc2c(s1)CCCC2 (configuration not stated)	7.29%
Cc1cc(=O)n2nc(N3CCCC(C(=O)N4CCN(C)CC4)C3)sc2n1 (configuration not stated)	-0.62%
O=C(Nc1ccc(-c2nnc(-c3ccccc3)o2)cc1)C1CCCO1 (configuration not stated)	13.7% (active)
CCSc1nsc(NC(=O)Nc2cccc(C(C)=O)c2)n1	8.65%
C[C@@H]1ON(C)[C@H]2C[C@H]3c4[nH]c5cccc(-c6ccc7c(c6)OCO7)c5c4CCN3C[C@@H]12	-2.08%
COc1ccc(NC(=O)c2ccc(OC)cc2)cc1	14.9% (active)
COCCNC(=O)CSc1nc2sccc2c(=O)n1-c1ccccc1	-2.26%
COc1ccc(C2CC(c3cccs3)=Nc3ccccc3S2)cc1OC (configuration not stated)	6.91%
O=C(CSc1cccc[n+]1[O-])c1ccc(-c2ccccc2)cc1	10.8% (active)
COc1ccc(S(=O)(=O)N(C)C)cc1NC(=O)CSc1ncccn1	1.65%
Cc1ccccc1NC(=O)COC(=O)c1ccc(Sc2ncn[nH]2)c([N+](=O)[O-])c1	1.49%

Structure (SMILES)	activation
CCC(=O)OCCCN1C(=O)CCC12CCC(c1ccccc1)CC2 (configuration not stated)	-0.73%
CC(=O)Nc1cnc(-c2ccc(O)cc2C)cn1	0.71%
CCOC(=O)c1cccnc1NC(=O)c1ccncc1	2.56%
CCOC(=O)[C@H]1CCC[C@@H](NS(=O)(=O)c2ccc(NC(C)=O)cc2)C1	1.29%
COc1cccc(N(CC(=O)NC2CCCC2)C(=O)Cn2nnc(-c3ccc(C)o3)n2)c1	0.01%
CCN(CC(=O)Nc1ccc(C)c(S(=O)(=O)N(C)C)c1)Cc1ccccc1	2.76%
CCS(=O)(=O)n1nc(-c2ccccc2)nc1SCc1ccccc1	13.2% (active)
Cc1cccc(N(CC(=O)Nc2ccc(-c3nc4ccc(C)cc4s3)cc2)S(C)(=O)=O)c1	15% (active)
CN(c1ccc(O)cc1)c1nc(-c2cccnc2)cs1	11% (active)
O=C(Nc1ccccc1C(=O)NCCCn1ccnc1)c1ccc(Cl)cc1Cl	-1.62%
Cc1cc(=O)[nH]c(SCC(=O)Nc2ccc(F)cc2F)n1	2.35%
Cc1nc2ccc(C(=O)N3CCN(C(=O)C(C)(C)C)CC3)cc2n1C1CCCC1	-0.38%
O=c1oc(-c2ccccc2NS(=O)(=O)c2ccc(Cl)cc2)nc2ccccc12	0.61%
Cc1noc(C)c1NC(=O)Nc1ccc2c(c1)C(=O)N([C@H](C)CO)C[C@H](C)[C@H](CN(C)Cc1ccncc1)OCCCC[C@@H](C)O2	2.01%
Cc1noc(C)c1/C=N/Nc1ccc2ccccc2n1	12.8% (active)
COc1ccc(S(=O)(=O)Nc2ccc3c(c2)C(=O)N([C@H](C)CO)C[C@H](C)[C@@H](CN(C)C)OCCCC[C@H](C)O3)cc1	-1.86%
COc1ccc(CNC(=O)COc2ccccc2C(=O)c2cnn(-c3ccccc3)c2)cc1OC	13.4% (active)
Cc1ccc(Cc2c(-c3ccc(C)cc3)nc3c4ccccc4ccn23)cc1	0.89%
Cn1c(NCc2cccnc2)nc2cc(-c3ccc(F)cc3)sc2c1=O	8.39%
COc1cc(SC)ccc1C(=O)Nc1nc(C)cs1	-15.3%
Cc1cc(C)c(C#N)c(SCC(=O)NN2CC(=O)N(c3ccccc3F)CC2=O)n1	-2.6%
COc1ccc(OC)c(CNC(=O)c2cc(=O)[nH]c3ccc(S(=O)(=O)N4CCCC4)cc23)c1	5.76%
Cc1cc(NC(=O)C(C)N2C(=O)c3ccccc3S2(=O)=O)no1 (configuration not stated)	-0.78%
